Measurements: ChEMBL document CHEMBL1201862, “PubChem BioAssay data set” (2004)
About 3,300 (6.1%) of roughly 54,000 sequences were called active. Rule as the data show it: active = GI50 up to about 1.1 µM and inactive = higher. Only a sample is shown. Entries with a potency or affinity are not part of this list.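 Following 48 hours of exposure in 96-well plates, responses at five concentrations were used to interpolate endpoints linearly. GI50 marks 50% less growth.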

tested on: Malme-3M; assay: NCI tumour cell line growth inhibition, 48 h

Substance | GI50 [nM]
[Bis(aminomethyl)pentamethylenesilane]tetrachloropaltinum(IV), CHEMBL2146204 | 1220
[Bis(aminomethyl)tetramethylenesilane]dichloropaltinum(II), CHEMBL2146205 | 8590
[Bis(aminomethyl)dimethylsilane]tetrachloroplatinum(IV), CHEMBL2146190 | 2770
[Bis(aminomethyl)tetramethylenesilane]tetrachloropaltinum(IV), CHEMBL2146189 | 1620
cis-Bis[[(trimethylsilyl)methyl]amino]tetrachloroplatinum(IV), CHEMBL2146191 | 2250
mu-(1,7-nanodiamine-N,N')bis-(cis-aminedichloroplatimum (II)), CHEMBL2146215 | 2410
[Bis(aminomethyl)diethylsilane]tetrachloroplatinum(IV), CHEMBL2146203 | 1220
CISPLATIN, CHEMBL11359 | 1600
[Bis(aminomethyl)ethylmethylsilane]tetrachloroplatinum(IV), CHEMBL2146192 | 2080
[Bis(aminomethyl)pentamethylenesilane]dichloropaltinum(II), CHEMBL2146202 | 1540
[Bis(aminomethyl)dimethylsilane]dichloroplatinum (II), CHEMBL2146201 | 17700
